PubChem BioAssay (Tox21)
Several values for one entry are separate records, joined by “and”; a condition that tells them apart may be missing. Identical values can stand only once. Activity calls are given as the source filed them. Unless noted, calls come from the whole dose curve; as a rule, active = well fitted curve in the direction sought with a large enough effect in the repeat runs; inconclusive = weak or mixed curves; inactive = no such curve, though single readings can be large; an effect the other way counts as inactive or inconclusive.

Columns and labels:
[1] = qHTS assay to identify small molecule antagonists of the thyroid receptor (TR) signaling pathway - cell viability counter screen (AID 743064); note: nearly all actives have a fitted effect of over 50% in size; note: potency is the fitted concentration of half-maximal effect
Method in brief: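 Viability of T3-stimulated (1 nM final) GH3.TRE-Luc cells is measured by CellTiter-Fluor fluorescence after 23.5 h compound exposure at 37 °C plus 30 min reagent incubation.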

[2] = qHTS assay to identify small molecule antagonists of the thyroid receptor (TR) signaling pathway (AID 743065); note: nearly all actives have a fitted effect of over 55% in size; note: potency is the fitted concentration of half-maximal effect
Method in brief: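 Antagonism measured as loss of luciferase signal in GH3 cells stably carrying a TRE-luciferase reporter, co-treated with compound and T3 (1 nM final) for 23.5 h at 37 C. Viability was read in the same well by CellTiter-Fluor.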

[3] = system: thyroid hormone receptor (rat, GH3 cells); assay: qHTS assay to identify small molecule agonists of the thyroid receptor (TR) signaling pathway (AID 743066; calls by dose curve)
[4] = qHTS assay to identify small molecule antagonists of the estrogen receptor alpha (ER-alpha) signaling pathway - cell viability counter screen (AID 743074; calls by dose curve;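 note: HEK293 cells carrying ER-alpha-UAS-bla reporter stimulated with 17beta-estradiol; nearly all actives have a fitted effect of over 45% in size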; note: potency is the fitted concentration of half-maximal effect)
[5] = qHTS assay to identify small molecule antagonists of the estrogen receptor alpha (ER-alpha) signaling pathway using the BG1 cell line - cell viability counter screen (AID 743081);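 note: compound given together with 17beta-estradiol as the ER stimulus; nearly all actives have a fitted effect of over 45% in size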; note: potency is the fitted concentration of half-maximal effect
Aromatase (Homo sapiens) = Aromatase (Homo sapiens) (UniProt P11511); assay: qHTS assay to identify aromatase inhibitors (AID 743083); note: nearly all actives have a fitted effect of over 55% in size; note: potency is the fitted concentration of half-maximal effect
[6] = target: Estrogen receptor (Homo sapiens) (UniProt P03372); assay: qHTS assay to identify small molecule agonists of the estrogen receptor alpha (ER-alpha) signaling pathway (AID 743075; calls by dose curve;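 note: HEK293 GripTite cells with ER-alpha and UAS-driven beta-lactamase reporter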; note: potency is the fitted concentration of half-maximal effect)
[7] = qHTS assay to identify small molecule antagonists of the estrogen receptor alpha (ER-alpha) signaling pathway using the BG1 cell line (AID 743080; calls by dose curve;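 note: BG1 cells stimulated with 17beta-estradiol alongside compound; nearly all actives have a fitted effect of over 25% in size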; note: potency is the fitted concentration of half-maximal effect)
Method in brief: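 BG1-Luc-4E2 cells (endogenous full-length ER-alpha, stable 4×ERE-luciferase) were starved 5 days in phenol-red-free medium with 10% charcoal-stripped FBS, plated 24 h, then given compound plus 17beta-estradiol for 21.5 h at 37 C; ONE-Glo luminescence read after 30 min.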

[8] = target: Estrogen receptor (Homo sapiens) (UniProt P03372); assay: qHTS assay to identify small molecule agonists of the estrogen receptor alpha (ER-alpha) signaling pathway using the BG1 cell line (AID 743079); note: nearly all actives have a fitted effect of over 20% in size; note: potency is the fitted concentration of half-maximal effect

Measured: Potency

Aromatase (Homo sapiens), sequence (P11511 whole entry, looked up): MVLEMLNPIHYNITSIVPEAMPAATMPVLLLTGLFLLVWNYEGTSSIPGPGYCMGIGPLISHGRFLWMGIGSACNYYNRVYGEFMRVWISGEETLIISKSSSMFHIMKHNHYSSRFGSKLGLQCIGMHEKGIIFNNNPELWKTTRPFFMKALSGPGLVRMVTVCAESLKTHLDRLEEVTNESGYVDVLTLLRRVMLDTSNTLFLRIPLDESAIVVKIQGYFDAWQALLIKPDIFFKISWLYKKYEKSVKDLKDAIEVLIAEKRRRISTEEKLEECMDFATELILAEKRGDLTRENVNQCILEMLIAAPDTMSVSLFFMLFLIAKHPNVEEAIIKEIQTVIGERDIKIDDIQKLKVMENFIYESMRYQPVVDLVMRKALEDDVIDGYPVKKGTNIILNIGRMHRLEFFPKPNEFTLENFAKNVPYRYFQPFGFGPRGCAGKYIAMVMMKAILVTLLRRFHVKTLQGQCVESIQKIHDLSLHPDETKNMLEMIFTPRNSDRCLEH
Estrogen receptor (Homo sapiens), sequence (P03372 whole entry, looked up): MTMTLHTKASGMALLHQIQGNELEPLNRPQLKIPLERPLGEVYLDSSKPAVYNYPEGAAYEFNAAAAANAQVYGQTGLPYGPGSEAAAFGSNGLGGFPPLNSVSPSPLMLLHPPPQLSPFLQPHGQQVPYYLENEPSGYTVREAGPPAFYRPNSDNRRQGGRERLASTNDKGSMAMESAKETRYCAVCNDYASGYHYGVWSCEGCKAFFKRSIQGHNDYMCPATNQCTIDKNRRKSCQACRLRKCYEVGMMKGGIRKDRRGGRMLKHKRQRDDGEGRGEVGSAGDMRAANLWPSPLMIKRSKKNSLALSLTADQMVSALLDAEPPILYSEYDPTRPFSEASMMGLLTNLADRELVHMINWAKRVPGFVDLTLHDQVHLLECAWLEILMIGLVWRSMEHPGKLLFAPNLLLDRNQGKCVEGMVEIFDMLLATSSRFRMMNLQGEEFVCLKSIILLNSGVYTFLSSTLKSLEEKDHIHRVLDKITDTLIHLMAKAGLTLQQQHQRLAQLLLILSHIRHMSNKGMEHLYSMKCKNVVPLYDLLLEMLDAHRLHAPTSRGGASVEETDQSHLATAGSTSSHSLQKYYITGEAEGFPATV

CC(C)(CCl)C(=O)Cl
not listed: [6] | [7] | [8]
inactive: all other assays above

CCCCOC(=O)c1ccccc1C(=O)OCc1ccccc1
not listed: [6] | [7] | [8]
inactive: all other assays above

IC(I)=C(I)I
active: [1] 7.7 µM | [2] 6.11 µM | [7] 9.69 µM | Aromatase (Homo sapiens) 6.86 µM
not listed: [8]
inactive: all other assays above

CC(C)O.CC(C)O.OCCN(CCO)CCO.OCCN(CCO)CCO.[Ti]
inactive: [1] | [2] | [3] | [4] | [5]

CC(C)(Cl)[N+](=O)[O-]
not listed: [6] | [7] | [8]
inactive: all other assays above

BrCC(Br)C1CCC(Br)C(Br)C1 (stereo not given)
inactive: [3] | [4] | [5] | Aromatase (Homo sapiens)
active: [1] 68.2 µM | [2] 48.3 µM

CC(=O)c1cc2c(cc1C)C(C)(C)C(C)CC2(C)C (stereo not given)
inactive: [1] | [2] | [3] | [4] | [5]
active: Aromatase (Homo sapiens) 54.5 µM

CCOP(=O)(OCC)Oc1ccc([N+](=O)[O-])cc1
inactive: [1] | [2] | [3] | [4] | [5]

O=[N+]([O-])c1ccc(F)c([N+](=O)[O-])c1
active: [2] 61.7 µM | [5] 18.8 µM and 49 µM
not listed: [7] | [8]
inactive: all other assays above

Oc1ccc(Cl)c(Cl)c1Cl
not listed: [6] | [7] | [8]
inactive: all other assays above

CCc1ccc(C(=O)NN(C(=O)c2cc(C)cc(C)c2)C(C)(C)C)cc1
active: [1] 1.54 µM
not listed: [7]
inactive: all other assays above

Clc1cccc2ccccc12
not listed: [6] | [7] | [8]
inactive: all other assays above

Clc1cccc(SC2CCNCC2)n1
inactive: all assays above

O=C(O)c1ccccc1C(=O)Nc1cccc2ccccc12
not listed: [6] | [7] | [8]
inactive: all other assays above

COc1nn(C(=O)NS(=O)(=O)c2ccccc2OC(F)(F)F)c(=O)n1C
not listed: [6] | [7] | [8]
inactive: all other assays above

OC(c1ccc(Cl)cc1)(c1ccc(Cl)cc1)c1cccnc1
active: [1] 61.1 µM | [2] 54.5 µM
inactive: [3] | [4] | [6] | [5]

C[C@@H]1CC[C@H]2[C@@H](C)C(=O)O[C@@H]3O[C@@]4(C)CC[C@@H]1[C@]32OO4
active: [1] 5.96 µM | [2] 2.37 µM
inactive: [3] | [4] | [5]

COP(=S)(OC)Oc1ccc([N+](=O)[O-])cc1Cl
not listed: [5] | [7]
inactive: all other assays above

C/C=C/C=O
not listed: [6] | [7] | [8]
inactive: all other assays above

O=Cc1ccc(Cl)cc1Cl
not listed: [6] | [7] | [8]
inactive: all other assays above

O=S(=O)(Cl)c1ccccc1
not listed: [6] | [7] | [8]
inactive: all other assays above

Cc1ccccc1CCl
not listed: [6] | [7] | [8]
inactive: all other assays above

O=C(NC(=O)c1c(F)cccc1F)Nc1ccc(OC(F)(F)C(F)OC(F)(F)F)c(Cl)c1 (stereo not given)
not listed: [6]
inactive: all other assays above

c1ccc(CN2CCNCC2)cc1
inactive: [1] | [2] | [3] | [4] | [5]

O=C1C(Cl)C(CCl)CN1c1cccc(C(F)(F)F)c1 (stereo not given)
not listed: [6] | [7] | [8]
inactive: all other assays above

C=COC(C)=O
not listed: [6] | [7] | [8]
inactive: all other assays above

CCC(Br)(CC)C(=O)NC(N)=O
not listed: [6] | [7] | [8]
inactive: all other assays above

CN1C[C@H](CNC(=O)OCc2ccccc2)C[C@@H]2c3cccc4c3c(cn4C)C[C@H]21
active: [1] 9.44 µM | [2] 10.6 µM
inactive: [4] | [6]

O=C(N[C@H](c1ccccc1)[C@@H]1CN2CCC1CC2)c1c(Cl)ccc(C(F)(F)F)c1Cl
active: [1] 15.6 µM | [2] 39.2 µM
inactive: [4]

CCCCN=C=O
inactive: [1] | [2] | [3] | [5] | Aromatase (Homo sapiens)

O=C(NC(=O)c1c(F)cccc1F)Nc1cc(Cl)c(Oc2ncc(C(F)(F)F)cc2Cl)c(Cl)c1
inactive: [3] | [6] | [5]
active: [1] 58.5 µM | [2] 8.27 µM

CO/N=C(/C(=O)OC)c1ccccc1COc1ccccc1C
active: [2] 3.06 µM
inactive: [1] | [3] | [8] | [5]

Cc1ccc(-c2c(Cl)nc(C#N)n2S(=O)(=O)N(C)C)cc1
inactive: [5]
active: [1] 54.4 µM | [2] 13.7 µM | [7] 54.4 µM

O=Cc1ccc2c(c1)OCO2
not listed: [6] | [7] | [8]
inactive: all other assays above

CCCCCCCCCC(=O)O[C@H]1CC[C@H]2[C@@H]3CCC4=CC(=O)CC[C@@H]4[C@H]3CC[C@]12C
active: [6] 0.848 µM [inconclusive] | [8] 0.188 µM
not listed: [4]
inactive: all other assays above

CCOP(O)OCC
inactive: [1] | [2] | [3] | [5] | Aromatase (Homo sapiens)

CO/C=C(/C(=O)OC)c1ccccc1COc1cccc(C(F)(F)F)n1
active: [2] 0.432 µM | [6] 1.38 µM [inconclusive] | Aromatase (Homo sapiens) 68.5 µM
inactive: [1] | [3]

O=C(O)C1(c2ccc3c(c2)OC[C@H](Cc2ccc(-c4ccccc4)cc2)[C@H]3O)CCCC1
inactive: [5] | Aromatase (Homo sapiens)
active: [1] 61.1 µM | [2] 54.5 µM | [4] 54.9 µM

CC[C@H]1C[C@H]2[C@@H]3CCC4=CC(=O)CC[C@@H]4[C@H]3CC[C@]2(C)[C@H]1O
active: [2] 21.1 µM | [8] 10.6 µM
inactive: [1] | [3] | [6] | Aromatase (Homo sapiens)
